# Test system: H9c2
# Assay: protection of cardiomyocytes from stress damage, SAR follow-up, cell-based, panel, H9c2 and HL-1, ATP luminescence, set 2 (AID 651871);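 note: cells exposed to stressor for 2 h before ATP readout; reference of the scale not given here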
# Settings: H9c2/HL-1 cardiomyocytes, 2-deoxyglucose stress, with 2-deoxyglucose, run 4, at 39.5 µM (top of the series)
smiles,measurement,value
COc1ccc2c(c1OC)C(=O)N1c3ccccc3C(=O)N(Cc3cccc(Cl)c3Cl)C21 (stereo unspecified),activity (protection/inhibition),71%
